{
  "source": "PubChem BioAssay AID434973",
  "about": "(Sanford-Burnham Center for Chemical Genomics, 2010)",
  "note": "Hit rate of the full screen: of about 330,000 compounds, about 4,900 (1.5%) were called active. The list comes from a sample in which actives are over-represented; it also holds similar structures and randomly drawn compounds. Values without a mark were called inactive.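 How the source made its calls: active means inhibition above about 50% at the single test dose (limit read from the data); inactive means the rest.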",
  "data": [
    {"molecular_target": "Sentrin-specific protease 7 (Homo sapiens) (UniProt Q9BQF6)", "assay": "SENP7 protease inhibitors, primary screen, biochemical, luminescence, uHTS (AID 434973);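 further: plate controls were DMSO with enzyme for no effect and no enzyme buffer wells for full effect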", "details": "recombinant SENP7, Z-RLRGG-aminoluciferin luminescence, 40 min; at 5 µM; hits give high values", "values": [
      {"smiles": "CCc1noc(C)c1C(=O)N1CCN(S(=O)(=O)c2cccc(C(F)(F)F)c2)CC1", "inhibition": "0.961%"},
      {"smiles": "CC1Cc2ccccc2N1C1=CC(=O)CC(C)(C)C1", "note": "(configuration not stated)", "inhibition": "-3.44%"},
      {"smiles": "COc1ccccc1N(CC(=O)N/N=C(\\C)c1ccccc1O)S(=O)(=O)c1ccc(C)cc1", "inhibition": "3.18%"},
      {"smiles": "O=C(OCc1ccc(Br)cc1)c1cccc(-c2nnc(-c3ccccc3)o2)c1", "inhibition": "23.5%"},
      {"smiles": "COc1cc(C(=O)OC2CCOC2=O)c([N+](=O)[O-])cc1OC", "note": "(configuration not stated)", "inhibition": "-1.58%"},
      {"smiles": "O=c1oc2ccccc2cc1-c1cn(-c2ccccc2)c(=S)[nH]1", "inhibition": "99.2% (active)"},
      {"smiles": "CC(C)(C)c1cc[n+](-c2[nH]c(=O)sc2/C=N/N=C(\\[O-])c2ccccc2)cc1", "inhibition": "1.22%"},
      {"smiles": "O=C(Nc1cccc(NC(=O)c2cccc(F)c2)c1)c1ccccc1", "inhibition": "-10.7%"},
      {"smiles": "O=C(Nc1nnc(C2CC2)s1)c1cc(Cl)sc1Cl", "inhibition": "5.7%"},
      {"smiles": "O=C(O)c1cc2ccccc2c(=O)s1", "inhibition": "-3.56%"},
      {"smiles": "CCOC(=O)c1cnc(COc2ccccc2Cl)[nH]c1=O", "inhibition": "-8.27%"},
      {"smiles": "CN(C)S(=O)(=O)c1cc(C(=O)Nc2ccn(C)n2)c(Cl)cc1Cl", "inhibition": "-0.713%"},
      {"smiles": "Cc1cc(NC(=O)c2ccc(F)cc2)ccc1NC(=O)c1ccco1", "inhibition": "64.1% (active)"},
      {"smiles": "O=C1C(=O)N(CCN2CCOCC2)C(c2cccc(Cl)c2)/C1=C(/O)c1ccc2c(c1)OCO2", "note": "(configuration not stated)", "inhibition": "0%"},
      {"smiles": "CN1CCN(S(=O)(=O)c2ccc(Nc3ccc(F)cc3)nc2)CC1", "inhibition": "-1.19%"},
      {"smiles": "O=C(Nc1ccc2oc(-c3ccc4ccccc4c3)nc2c1)c1cccs1", "inhibition": "-22.1%"},
      {"smiles": "CSc1nsc(NC(=O)Nc2ccccc2)n1", "inhibition": "34.9%"},
      {"smiles": "Cc1ccc(CNC(=O)Cn2cnc3c(NCc4ccccc4)ncnc32)o1", "inhibition": "-4.15%"},
      {"smiles": "O=C(N/N=C/c1ccc(Cl)c(Cl)c1)c1ccc2nc[nH]c2c1", "inhibition": "-0.0621%"},
      {"smiles": "COc1ccc(N2CC(C(=O)NCCN3C(=O)S/C(=C\\c4cccnc4)C3=O)CC2=O)c(OC)c1", "note": "(configuration not stated)", "inhibition": "-2.06%"},
      {"smiles": "CCCCn1nc(C(=O)N2CCc3ccccc32)c2ccccc2c1=O", "inhibition": "2.25%"},
      {"smiles": "COCOc1cc(O)c(C(=O)/C=C/c2ccc(OCOC)c(OCOC)c2)c(OCOC)c1", "inhibition": "6.61%"},
      {"smiles": "Fc1ccc2nc(Nc3nc4c(s3)CCCC4)sc2c1", "inhibition": "9.46%"},
      {"smiles": "COc1cccc(C(=O)c2cc3ccc(O)cc3oc2=O)c1", "inhibition": "100% (active)"},
      {"smiles": "CC(Oc1ccc(Br)cc1Br)C(=O)NC1CCCC1", "note": "(configuration not stated)", "inhibition": "4.39%"},
      {"smiles": "COc1cccc(C(=O)Nc2ccc(N3CCCC3)cc2)c1", "inhibition": "99.4% (active)"},
      {"smiles": "CCCCCc1ccc(-c2ccc(C(=O)O)cc2)nc1", "inhibition": "92.8% (active)"},
      {"smiles": "Cc1ccc2cc3cc(C(=O)N4CCCCCC4)oc3nc2c1", "inhibition": "55.3% (active)"},
      {"smiles": "COc1ccc(N=C(C)c2sc3ccccc3c2O)cc1", "inhibition": "83.7% (active)"},
      {"smiles": "O=C(NN=Cc1ccc(N2CCOCC2)cc1)c1cc2ccccc2cc1O", "inhibition": "4.23%"},
      {"smiles": "COC(=O)c1ccc(S(=O)(=O)N(CCO)Cc2ccccc2)n1C", "inhibition": "1.52%"},
      {"smiles": "CCCc1cc(=O)oc2c(C)c(OCC(=O)N3CCC(C(=O)O)CC3)ccc12", "inhibition": "-6.34%"},
      {"smiles": "O=C(Nc1nnc(C2CC2)s1)c1ccccn1", "inhibition": "57.4% (active)"},
      {"smiles": "Cc1ccc(NC(=O)c2cccc(S(=O)(=O)N3CCCc4ccccc43)c2)nc1", "inhibition": "5.31%"},
      {"smiles": "COCc1nnc(NC(=O)c2ccc3c(c2)OCO3)s1", "inhibition": "12.1%"},
      {"smiles": "Nc1nonc1-c1noc(-c2ccc(Br)o2)n1", "inhibition": "9.66%"},
      {"smiles": "Cc1cccc(-c2noc(CCC(=O)NC3CCCC3)n2)c1", "inhibition": "-8.85%"},
      {"smiles": "CCCCN=C(N)/C(C(=O)OCC)=C(\\O)c1ccc(OC)cc1", "inhibition": "13.1%"},
      {"smiles": "Cc1cnc(C(=O)N2CCCC(N3CCN(c4ccccc4F)CC3)C2)cn1", "note": "(configuration not stated)", "inhibition": "-6.9%"},
      {"smiles": "CCCCSCCCNC(=O)C1CCC(CNS(=O)(=O)c2ccc(NC(C)=O)cc2)CC1", "note": "(configuration not stated)", "inhibition": "-1.73%"},
      {"smiles": "Cc1ccc(C(=O)O/N=C(\\N)c2ccccn2)cc1Cl", "inhibition": "95.8% (active)"},
      {"smiles": "COc1ccc(C(CCN(Cc2ccc(OC)c(OC)c2)C(=O)CCl)c2ccccc2)cc1", "note": "(configuration not stated)", "inhibition": "-4.24%"},
      {"smiles": "CC1CCN(S(=O)(=O)c2ccc(S(=O)(=O)NCc3ccco3)cc2)CC1", "inhibition": "-4.7%"},
      {"smiles": "COc1cc(OC)cc(-c2nc(=S)n3ccsc3n2)c1", "inhibition": "0.18%"},
      {"smiles": "CCOc1ccc(-n2cnnn2)cc1S(=O)(=O)N1CCC(C)CC1C", "note": "(configuration not stated)", "inhibition": "7.69%"},
      {"smiles": "CS(=O)(=O)N1CCN(C(=O)CSc2ccccc2)CC1", "inhibition": "-0.93%"},
      {"smiles": "O=C(CC(NCCN1CCOCC1)C(=O)O)Nc1cccc(Cl)c1", "note": "(configuration not stated)", "inhibition": "2.14%"}
    ]}
  ]
}
